Assay results as given in PubChem BioAssay (EPA / NIEHS).
Activity calls are given as the source filed them. How the source made its calls: active means hit-call score of the fitted dose curve at least 0.9, where 1 is the maximum; inactive means score below 0.9.

Experiments:
Conditions in all cases: mRNA level, 48 h; actives raise or lower the signal
[1] = read-out: Glutamate-cysteine ligase regulatory (GCLM), GCLM (gene 2730); test: LTEA_HepaRG_GCLM: Life Technologies and Expression Analysis (LTEA) Assay for Glutamate-cysteine ligase regulatory (GCLM) using HepaRG (AID 2283500)
In short: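 GCLM expression quantified by qRT-PCR, normalized to three housekeeping genes, after 48 h chemical treatment of HepaRG cells in duplicate at 8 concentrations (top 100 uM, half-log steps, 0.5% DMSO). Changes fitted both directions against vehicle.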

[2] = read-out: Glutathione S-transferase M3 (GSTM3), GSTM3 (gene 2947); test: LTEA_HepaRG_GSTM3: Life Technologies and Expression Analysis (LTEA) Assay for Glutathione S-transferase M3 (GSTM3) using HepaRG (AID 2283501)
In short: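 Changes in GSTM3 expression, an oxidative-stress marker, were scored by bidirectional curve fitting against 0.5% DMSO vehicle. Human HepaRG cultures received chemicals for 48 h in duplicate, highest concentration 100 uM with half-log dilutions.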

[3] = read-out: Heat shock 70 kDa protein 1 (HSPA1A), gene 3303; test: LTEA_HepaRG_HSPA1A: Life Technologies and Expression Analysis (LTEA) Assay for Heat shock 70 kDa protein 1 (HSPA1A) using HepaRG (AID 2283502)
In short: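 HSPA1A expression measured by qRT-PCR with ACTB/GAPDH/POLR2A normalization; curves fitted in both directions relative to DMSO vehicle. Exposure: 48 h in HepaRG cells, duplicate 8-point half-log series from 100 uM, 0.5% DMSO, serum-free induction medium.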

[4] = read-out: Hypoxia-inducible factor 1-alpha (Homo sapiens) (UniProt Q16665); test: LTEA_HepaRG_HIF1A: Life Technologies and Expression Analysis (LTEA) Assay for Hypoxia-inducible factor 1 (HIF1A) Trancription factor using HepaRG (AID 2283503)
In short: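 HIF1A transcript level read by qRT-PCR (ACTB, GAPDH, POLR2A normalization) after 48 h chemical exposure of HepaRG cultures. Eight half-log concentrations, top 100 uM, 0.5% DMSO vehicle, duplicates; bidirectional curve fit against DMSO baseline.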

[5] = read-out: 3-Hydroxy-3-Methylglutaryl-CoA Synthase 2 (HMGCS2), HMGCS2 (gene 3158); test: LTEA_HepaRG_HMGCS2: Life Technologies and Expression Analysis (LTEA) Assay for 3-Hydroxy-3-Methylglutaryl-CoA Synthase 2 (HMGCS2) using HepaRG (AID 2283504)
In short: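 Expression of HMGCS2 in human HepaRG liver cells is measured by qRT-PCR 48 h after dosing (highest 100 uM, half-log series, 0.5% DMSO). Values come from bidirectional concentration-response fitting with DMSO as baseline.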

HGF (gene 3082) = test: LTEA_HepaRG_HGF: Life Technologies and Expression Analysis (LTEA) Assay for Hepatocyte Growth Facto (HGF) using HepaRG (AID 2283505)
In short: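 Gain or loss of HGF mRNA in human HepaRG liver cells after 48 h chemical exposure; eight concentrations up to 100 uM with 0.5% DMSO vehicle, quantified by TaqMan qRT-PCR.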

[6] = read-out: Insulin Like Growth Factor 1 (IGF1), IGF1 (gene 3479); test: LTEA_HepaRG_IGF1: Life Technologies and Expression Analysis (LTEA) Assay for Insulin Like Growth Factor 1 (IGF1) using HepaRG (AID 2283506)
In short: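 Expression measured by TaqMan qRT-PCR on a Fluidigm array, with three housekeeping genes for normalisation, after 48 h treatment of HepaRG cells. Top concentration 100 uM with half-log steps, 0.5% DMSO vehicle, bidirectional fit.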

[7] = read-out: Intercellular Adhesion Molecule 1 (ICAM1), ICAM1 (gene 3383); test: LTEA_HepaRG_ICAM1: Life Technologies and Expression Analysis (LTEA) Assay for Intercellular Adhesion Molecule 1 (ICAM1) using HepaRG (AID 2283507)
In short: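 Gain or loss of transcript in HepaRG hepatic cells is quantified by qRT-PCR after 48 h chemical exposure (up to 100 uM, half-log steps), with DMSO as baseline.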

[8] = read-out: Insulin-like growth factor-binding protein 1 (IGFBP1), IGFBP1 (gene 3484); test: LTEA_HepaRG_IGFBP1: Life Technologies and Expression Analysis (LTEA) Assay for Insulin-like growth factor-binding protein 1 (IGFBP1) using HepaRG (AID 2283508)
In short: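 mRNA induction or loss was quantified by qRT-PCR after 48 h chemical exposure of human HepaRG cells, with 0.5% DMSO as vehicle and baseline. Concentration-response over eight points up to 100 uM.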

[9] = read-out: Interleukin 6 (IL6), IL6 (gene 3569); test: LTEA_HepaRG_IL6: Life Technologies and Expression Analysis (LTEA) Assay for Interleukin 6 (IL6) using HepaRG (AID 2283509)
In short: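 qRT-PCR read-out of IL6 transcript, normalized to three housekeeping genes, after 48 h chemical exposure of HepaRG cells; 8-point half-log series, top 100 uM, 0.5% DMSO vehicle. Bidirectional curve fitting against DMSO baseline.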

[10] = read-out: Interleukin 6 Receptor (IL6R), IL6R (gene 3570); test: LTEA_HepaRG_IL6R: Life Technologies and Expression Analysis (LTEA) Assay for Interleukin 6 Receptor (IL6R) using HepaRG (AID 2283510)
In short: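 IL6R transcript level by qRT-PCR after 48 h chemical exposure (8-point, half-log, max 100 uM, 0.5% DMSO vehicle) of HepaRG cells in serum-free induction medium. Normalized to three housekeeping genes; curves fitted in both directions relative to DMSO.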

[11] = read-out: Potassium channel subfamily K member 1 (KCNK1), KCNK1 (gene 3775); test: LTEA_HepaRG_KCNK1: Life Technologies and Expression Analysis (LTEA) Assay for Potassium channel subfamily K member 1 (KCNK1) using HepaRG (AID 2283511)
In short: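 HepaRG, 48 h exposure, 8-pt half-log series top 100 uM, 0.5% DMSO vehicle, duplicates. Readout: KCNK1 transcript by qRT-PCR (Fluidigm array), housekeeping-normalized; bidirectional curve fit relative to DMSO baseline.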

[12] = read-out: Keratin 19 (KRT19), KRT19 (gene 3880); test: LTEA_HepaRG_KRT19: Life Technologies and Expression Analysis (LTEA) Assay for Keratin 19 (KRT19) using HepaRG (AID 2283512)
In short: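 Gene-expression endpoint in the human liver line HepaRG after 48 h exposure to up to 100 uM test chemical with 0.5% DMSO vehicle; KRT19 mRNA by qRT-PCR, analyzed bidirectionally versus DMSO.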

[13] = read-out: JUN Transcription Factor, JUN (gene 3725); test: LTEA_HepaRG_JUN: Life Technologies and Expression Analysis (LTEA) Assay for JUN Transcription Factor using HepaRG (AID 2283513)
In short: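 mRNA measured by TaqMan qRT-PCR after 48 h chemical exposure of HepaRG cultures; normalization to three housekeeping genes. Duplicate eight-point half-log curves from 100 uM in 0.5% DMSO; gain or loss fitted against DMSO baseline.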

[14] = read-out: Lipase C (LIPC), LIPC (gene 3990); test: LTEA_HepaRG_LIPC: Life Technologies and Expression Analysis (LTEA) Assay for Lipase C (LIPC) using HepaRG (AID 2283514)
In short: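 HepaRG, 48 h exposure, 8-pt half-log series from 100 uM in 0.5% DMSO, duplicates. Readout: LIPC mRNA by Fluidigm qRT-PCR, housekeeping-normalized (ACTB/GAPDH/POLR2A). Gain or loss fitted bidirectionally against DMSO baseline.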

[15] = read-out: Lipoprotein lipase (LPL), LPL (gene 4023); test: LTEA_HepaRG_LPL: Life Technologies and Expression Analysis (LTEA) Assay for Lipoprotein lipase (LPL) using HepaRG (AID 2283515)
In short: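 HepaRG, 48 h exposure, 8-pt half-log dilutions from 100 uM, 0.5% DMSO vehicle, duplicates; qRT-PCR (Fluidigm array) of LPL mRNA vs housekeeping genes; bidirectional curve fit relative to DMSO baseline.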

[16] = read-out: MicroRNA 122 (MIR122), gene 406906; test: LTEA_HepaRG_MIR122: Life Technologies and Expression Analysis (LTEA) Assay for MicroRNA 122 (MIR122) using HepaRG (AID 2283516); further: the transcript read is the microRNA miR-122
In short: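 Expression measured by microfluidic qRT-PCR with three housekeeping genes for normalisation, after 48 h treatment of HepaRG cultures. Eight concentrations (top 100 uM, half-log steps, 0.5% DMSO vehicle) in duplicate; gain or loss fitted relative to vehicle.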

[17] = read-out: matrix metalloproteinase-10 (MMP10), MMP10 (gene 4319); test: LTEA_HepaRG_MMP10: Life Technologies and Expression Analysis (LTEA) Assay for matrix metalloproteinase-10 (MMP10) using HepaRG (AID 2283517)
In short: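 Transcript levels come from Fluidigm qRT-PCR normalized to three housekeeping genes, with curves fitted bidirectionally against 0.5% DMSO. Human HepaRG cells were dosed for 48 hours at concentrations up to 100 uM.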

MYC, MYC (gene 4609) = test: LTEA_HepaRG_MYC: Life Technologies and Expression Analysis (LTEA) Assay for MYC using HepaRG (AID 2283518)
In short: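 Cells are thawed, plated and cultured 48 h, then treated for 48 h with test chemicals (eight half-log concentrations from 100 uM, 0.5% DMSO vehicle). RNA is isolated and MYC expression quantified by qRT-PCR against three housekeeping genes.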

[18] = read-out: matrix metalloproteinase-3 (MMP3), MMP3 (gene 4314); test: LTEA_HepaRG_MMP3: Life Technologies and Expression Analysis (LTEA) Assay for matrix metalloproteinase-3 (MMP3) using HepaRG (AID 2283519)
In short: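 qRT-PCR read-out of MMP3 mRNA (normalised to three housekeeping genes) in HepaRG liver cells after 48 h chemical exposure; 8-point half-log series, top 100 uM, 0.5% DMSO vehicle. Bidirectional curve fitting against DMSO baseline.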

Measured: outcome

Chain of Hypoxia-inducible factor 1-alpha (Homo sapiens) (Q16665 whole entry, looked up): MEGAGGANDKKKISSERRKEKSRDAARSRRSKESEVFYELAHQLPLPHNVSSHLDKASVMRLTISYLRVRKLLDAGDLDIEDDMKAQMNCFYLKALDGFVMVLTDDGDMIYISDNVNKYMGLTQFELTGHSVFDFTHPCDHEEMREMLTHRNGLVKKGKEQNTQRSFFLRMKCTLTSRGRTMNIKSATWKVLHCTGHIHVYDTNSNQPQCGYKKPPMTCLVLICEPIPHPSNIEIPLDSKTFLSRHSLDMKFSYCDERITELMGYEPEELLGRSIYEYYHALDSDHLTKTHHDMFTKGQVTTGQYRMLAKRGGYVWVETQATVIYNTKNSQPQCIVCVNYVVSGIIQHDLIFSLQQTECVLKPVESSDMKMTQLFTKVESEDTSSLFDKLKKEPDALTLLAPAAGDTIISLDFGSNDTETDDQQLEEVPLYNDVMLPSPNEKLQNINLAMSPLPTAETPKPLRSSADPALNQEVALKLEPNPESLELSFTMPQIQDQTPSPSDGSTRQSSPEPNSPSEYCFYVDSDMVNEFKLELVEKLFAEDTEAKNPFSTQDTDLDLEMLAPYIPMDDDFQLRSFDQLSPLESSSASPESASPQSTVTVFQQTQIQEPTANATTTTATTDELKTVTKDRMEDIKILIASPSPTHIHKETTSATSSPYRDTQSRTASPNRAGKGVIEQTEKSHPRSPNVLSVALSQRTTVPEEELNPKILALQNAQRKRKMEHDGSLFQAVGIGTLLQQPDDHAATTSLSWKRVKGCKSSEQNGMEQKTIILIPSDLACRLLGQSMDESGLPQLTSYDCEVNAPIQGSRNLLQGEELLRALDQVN

CCC(C)=NO
inactive: all assays above
